This note sets out measurements from publication PMC9574860, “Chemical Toolkit for PARK7: Potent, Selective, and High-Throughput” (Journal of Medicinal Chemistry, 2022).

Out of some 7,900 compounds screened, about 400 (5.1%) showed an effect of 50% or more. Many of the other results were omitted from the sample, so strong results are more common in it than they were.

The target of the assay is Parkinson's disease protein 7 (PARK7/DJ1) (human, UniProt Q99497). Description: primary screen, percent inhibition; read as competition with a fluorescent probe by fluorescence polarization; higher = more effect of the substance. The following applies: 100 µM. In a few lines: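 Covalent fragments at 100 μM final were incubated 2 h with 0.2 μM PARK7, then 20 nM probe JYQ-107 added for a further 2 h. Fluorescence polarization read at 480/520 nm; relative FP loss versus reference controls gave remaining enzyme activity.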
Sequence of Parkinson's disease protein 7 (PARK7/DJ1) (Q99497 whole entry, looked up, the tested form may be a part): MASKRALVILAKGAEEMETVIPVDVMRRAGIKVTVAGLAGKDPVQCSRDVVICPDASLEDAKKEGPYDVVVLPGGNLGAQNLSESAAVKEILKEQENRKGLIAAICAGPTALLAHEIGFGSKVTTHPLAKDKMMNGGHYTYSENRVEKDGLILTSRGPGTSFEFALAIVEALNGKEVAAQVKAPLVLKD
On to `CC1(C)NC(=O)C1(C)C`, for which the Inhibition % turned out to be 2.57%.
As for `O=C1OCCC1Sc1ncnc2ccsc12` (stereo not shown), the Inhibition % is 3.13%.
With `Clc1ccccc1COCC1CO1` (stereo not shown), the Inhibition % is 9.97%.
In the case of `Cc1ccc(C(=O)CCl)cc1`, the Inhibition % is recorded as 32.3%.
The figure for `N#CC(=Cc1ccccc1)C(=O)N1CCC(C(N)=O)CC1` is 9.67%.
In the case of `Cc1oc(C(=O)O)cc1C(=O)CCl`, the Inhibition % is on record as 92.2%.
With `O=C(CS)Nc1ccccc1`, the Inhibition % stood at 50.4%.
On to `C=CC(=O)N(C1CC1)C1CCS(=O)(=O)C1` (stereo not shown), for which the Inhibition % was 10.3%.
As for `N#Cc1ccccc1OS(=O)(=O)c1nccs1`, the Inhibition % is recorded as 25.6%.
As for `O=C(O)c1cc(S(=O)(=O)F)cs1`, the Inhibition % stood at 90%.
Consider `C=CC(=O)NCc1cc2ccccc2s1`, for which the Inhibition % stood at 13.3%.
For `CC1(C)OB(c2cccc3c2CCC3)OC1(C)C`, the Inhibition % is listed as 3.3%.
As for `C=CC(=O)Nc1nc(COC)cs1`, the Inhibition % was determined as 8.35%.
The figure for `CCN(Cc1ccc(Cl)s1)C(=O)CCl` is 9.61%.
With `O=C(CCl)N(C1CCCCC1)C1CCCCC1` the figure was 4.3%; with `Cn1cc(C(=O)CCl)cc1C(N)=O`, 0.329%.
`COCCn1c(C)cc(C(=O)CCl)c1C`: the Inhibition % turned out to be 49.1%.
As for `O=S1(=O)C=CC(O)C1` (stereo not shown), the Inhibition % is 4.75%.
Consider `O=S(=O)(F)c1cccc(CO)c1`, for which the Inhibition % came to 96.8%.
Take `C=CC(=O)NC1CCN(c2cnn(C)c2)C1` (stereo not shown): the Inhibition % worked out at 33.9%.
Take `Cc1cc(C)cc(NC(=O)CCl)c1`: the Inhibition % was 11.3%.
With `CCCn1c(C)cc(C(=O)CCl)c1C`, the Inhibition % turned out to be 56%.
With `Cc1ccc(N)cc1S(=O)(=O)F` the figure was 95.9%.
The figure for `O=c1onc(-c2ccccc2)n1Cc1ccncc1` is 1.3%.
Turning to `CC1C(=O)Nc2ccc(C(=O)CCl)cc21` (stereo not shown), the Inhibition % worked out at 85.9%.
With `O=C(O)CCNS(=O)(=O)C=Cc1ccccc1` the figure was 6.07%.
Take `COc1cccc(CNC(=O)n2ccnc2)c1`: the Inhibition % is listed as 95.1%.
The figure for `O=c1cn[nH]c(S)n1` is 74.8%; for `Nc1ncnc2c1ncn2CCCCl` it is 2.3%.
Regarding `O=C(Oc1ccccc1)N1CC(O)C1`, the Inhibition % stood at 29%.
With `O=C(CCl)NCc1ccc(Cl)s1` the figure was 15.9%; with `COC(F)(F)C(F)(F)c1ccc(B2OC(C)(C)C(C)(C)O2)cc1`, 6.09%; with `O=C(CCl)Nc1ccc2c(c1)OCO2`, 46.5%.
For the compound `CC(C)(C)OC(=O)c1cc2ccc(B3OC(C)(C)C(C)(C)O3)cc2[nH]1`, the Inhibition % is on record as 7.8%.
As for `CC1CC1C(=O)N1CCCCC1CCS(=O)(=O)F` (stereo not shown), the Inhibition % was 57.7%.
With `COCc1cccnc1C#N`, the Inhibition % is given as 2.34%.
As for `O=C(Cc1ccc2c(c1)CCO2)Nc1cccc(S(=O)(=O)F)c1`, the Inhibition % was 94.3%.
`CC(F)(F)C1(C(=O)Nc2cccc(S(=O)(=O)F)c2)CC1`: the Inhibition % stood at 95.7%.
As for `CNC(=O)CNS(=O)(=O)C=Cc1ccc(Cl)cc1`, the Inhibition % was determined as 0.98%.
In the case of `CC(=O)Nc1ccc(S(=O)(=O)F)cc1`, the Inhibition % came to 15.8%.
As to `C=CC(=O)NCC1CC2(CCOCC2)CO1` (stereo not shown), the Inhibition % came to 5.16%.
On to `C=CC(=O)NCC1CCCc2sc(C)nc21` (stereo not shown), for which the Inhibition % turned out to be 5.16%.
The figure for `CCN(CC)S(=O)(=O)c1cccc(NC(=O)CCl)c1` is 22.5%; for `C=CC(=O)NCc1ccc(C)s1` it is 1.04%.
Consider `COCc1ccc(SC(=O)N(C)C)cc1`, for which the Inhibition % is 7.64%.
With `C=CC(=O)NC1CCN(c2ncccc2F)C1` (stereo not shown) the figure was 14.9%; with `CS(=O)(=O)C(C#N)=Cc1cnn(-c2ccccc2)c1`, 10.2%; with `O=C(Nc1ccc2c(c1)COC2)c1cccnc1S`, 2.52%.
For `C=CC(=O)N1CCC2COCC2C1` (stereo not shown), the Inhibition % is 6.41%.
Turning to `C=CC(=O)N1CCCC2(CCCOC2)C1` (stereo not shown), the Inhibition % was determined as 11.3%.
For the compound `COc1ccc(N(CC(F)(F)F)C(=O)CCl)cc1`, the Inhibition % turned out to be 36.5%.
Regarding `N#Cc1ccc2cc[nH]c2n1`, the Inhibition % was 68.4%.
With `COc1ccc(F)cc1S(=O)(=O)n1ccnc1C`, the Inhibition % worked out at 3.76%.
In the case of `O=C(CCl)Nc1ccccc1SC(F)F`, the Inhibition % is listed as 9.47%.
Consider `O=C1NC(=O)C(CCS)N1` (stereo not shown), for which the Inhibition % amounted to 26.8%.
With `CCCc1cc(=O)[nH]c(S)n1` the figure was 8.86%; with `C=CC(=O)N1CC(OC)Cc2ccccc21` (stereo not shown), 13.5%.
For the compound `Cc1cc(C#N)nc(NC2CCCCCC2)n1`, the Inhibition % is recorded as 2.75%.
On to `COCC(=O)Nc1ccc(S(=O)(=O)F)cc1`, for which the Inhibition % is given as 13.6%.
As for `COc1ccc(Cl)cc1C(=O)NNC(=O)CCl`, the Inhibition % amounted to 29.8%.
`Cc1ccc(NC(=O)CN2CCSC2=O)cc1C`: the Inhibition % was determined as 1.36%.
For `O=C(CCl)Nc1ccccc1N1CCCC1=O`, the Inhibition % is given as -0.367%.
The figure for `O=C(c1ccccc1)N1CCCC(CS(=O)(=O)F)C1` (stereo not shown) is 71.4%; for `Nc1cc2ccccc2nc1S` it is 52%; for `O=C(CCl)Nc1ccc(F)cc1Cl` it is 13.8%.
With `CC1CCN(C(=O)C=Cc2cn(C)c(=O)n(C)c2=O)CC1` the figure was 10.9%.
The figure for `CC1(C)OB(c2cccc3scnc23)OC1(C)C` is 3.85%; for `N#Cc1cnn(Cc2ccc(S(=O)(=O)F)cc2)c1` it is 7.21%; for `O=C1OCCC1Sc1nnc(-c2cccs2)o1` (stereo not shown) it is 21.8%.
For the compound `CC(C)CN(C1CC1)S(=O)(=O)C=Cc1ccccc1`, the Inhibition % is 13.3%.
For `Cc1cc(C(=O)CCl)ccc1F`, the Inhibition % came out at 24.6%.
In the case of `N#Cc1ncn(Cc2c(F)cccc2Cl)n1`, the Inhibition % worked out at 0.988%.
For `CC1(C)OB(c2ccc(N)c(CO)c2)OC1(C)C`, the Inhibition % came out at 7.71%.
As to `O=C(CCl)c1cc2c3c(c1)CC(=O)N3CCC2`, the Inhibition % came out at 21.1%.
With `c1ccc(OCC2CO2)cc1` (stereo not shown) the figure was 9.6%.
Turning to `O=C(CN1CCSC1=O)NC1CCN2CCCCC12` (stereo not shown), the Inhibition % came to 10.2%.
Take `O=C(c1cccs1)N1CCCCC1CCS(=O)(=O)F` (stereo not shown): the Inhibition % came out at 84.1%.
On to `N#Cc1[nH]ccc2nccc1-2`, for which the Inhibition % is on record as 18.7%.
Turning to `C=CC(=O)NCC1OCCc2ccccc21` (stereo not shown), the Inhibition % stood at 7.98%.
